# Hits are enriched below; roughly 4.5% of the tested compounds scored in any of these assays.
# PrP UTR inh: inhibition of PrP 5' UTR reporter expression; cell-based PrP 5' UTR mRNA reporter, plate reader; 0.35% of 340,000 active; inhibition, % (test concentration not listed); in the data active = inhibition above about 52%; also: 0 = median of the neutral control wells
# GDH-TPI inh: inhibits GDH-TPI coupling enzymes, artifact for Mtb FBA screen; inhibition, % at 4.8 µM; GDH-TPI coupled enzyme counterscreen, NADH absorbance; 1.2% of 360,000 active; in the data active = inhibition above about 30%;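 also: 0% = DMSO wells and 100% = wells lacking the enzyme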
# PrPC surface inh: cell surface PrPC inhibition, primary TR-FRET screen | P04156 | TR-FRET read-out | inhibition, % at 13.8 µM | 0.43% of 370,000 active; in the data active = inhibition above about 24%; also: 0% = median of the test wells and 100% = reference compound wells
# PfHsp40 yeast: restores yeast growth despite PfHsp40 toxicity | S. cerevisiae expressing PfHsp40, growth rescue, ATP luminescence | growth rescue, % at 12.5 µM | 0.68% of 340,000 active | AID 504582; in the data active = growth rescue above about 28%, passing the limit was not always enough;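 also: yeast W303a lacking pdr1 and pdr3 grown in galactose medium; growth measured after three days at 30 °C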
# FBA Mtb inh: Mtb fructose-bisphosphate aldolase inhibition; P9WQA3; purified M. tuberculosis FBA, fluorescence read-out; inhibition, % at 1 µM; 2.3% of 360,000 active; AID 588726; in the data active = inhibition above about 27%;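 also: 0% = vehicle and 100% = reference inhibitor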
# Target sequence (P9WQA3 whole entry, looked up): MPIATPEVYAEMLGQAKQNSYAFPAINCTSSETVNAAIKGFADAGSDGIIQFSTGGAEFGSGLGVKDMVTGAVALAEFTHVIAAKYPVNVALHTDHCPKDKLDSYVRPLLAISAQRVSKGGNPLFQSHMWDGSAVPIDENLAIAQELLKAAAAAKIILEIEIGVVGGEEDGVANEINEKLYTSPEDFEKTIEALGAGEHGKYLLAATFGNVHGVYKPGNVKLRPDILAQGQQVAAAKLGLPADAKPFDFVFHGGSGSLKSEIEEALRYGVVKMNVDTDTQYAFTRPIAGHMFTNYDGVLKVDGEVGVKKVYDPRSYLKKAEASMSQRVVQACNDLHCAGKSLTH
# BJeLR viability: kills HRASV12-expressing BJeLR cells. BJeLR (HRASV12) viability, CellTiter-Glo ATP luminescence, 48 h. inhibition, % (test concentration not listed). 0.17% of 300,000 active. AID 1554; in the data active = inhibition above about 50%
# The depositor's hits bear a star; · = no result given; + = active, no number.
SMILES,PrP UTR inh,GDH-TPI inh,PrPC surface inh,PfHsp40 yeast,FBA Mtb inh,BJeLR viability
CCN(CC)c1ccc(-c2nn3c(-c4ccc(C(C)(C)C)cc4)nnc3s2)cc1,·,·,12.1,·,·,·
CCSc1nc(-c2ccc(OC)cc2)cc(-c2ccccc2)c1C#N,·,6.2,-6.3,0.6,1.4,11.7
O=C(Nc1nnc(SCc2ccc(F)cc2)s1)c1ccccn1,12.3,12.7,16.2,161.4*,4.0,10.7
Cc1cc(C)c(C(=O)/C=C/c2ccc(C(C)C)cc2)c(=O)[nH]1,-10.2,42.1*,5.5,-0.9,-0.5,12.3
COCCOC(=O)c1c(N)n(CCCN2CCOCC2)c2nc3ccccc3nc12,-3.8,15.1,-3.3,-0.2,166.3*,-14.5
CN(c1ccc(OCC(=O)Nc2cc(Cl)ccc2C(=O)O)cc1)S(=O)(=O)c1ccc(F)cc1,-36.9,-3.5,0.6,26.5*,-2.8,·
Cc1cccc(NC(=S)NC2CCCC2)n1,-15.8,1.0,4.3,113.2*,0.8,3.3
Cc1ccc(-n2ncc3c(SCc4cccnc4)ncnc32)c(C)c1,-48.5,-4.6,18.3,0.4,-0.7,3.3
COc1cccc(CNC(=O)C2CCCN(S(=O)(=O)c3ccc4c(c3)C(C)(C)C(=O)N4C)C2)c1 (stereo unspecified),-18.9,18.8,12.1,0.6,-2.6,7.7
CN(Cc1cccc2cnccc12)C(=O)CCc1nnc(CCc2ccccc2)o1,-38.9,0.0,-8.4,17.2,0.2,6.4
Cc1cc(OCC(=O)NCc2ccc(S(N)(=O)=O)cc2)c2c3c(c(=O)oc2c1)CCC3,-19.9,23.7,-10.4,-0.4,40.4*,1.9
CCCn1nc(C(=O)OCC(=O)NC(C)c2ccccc2)c2ccccc2c1=O (stereo unspecified),-10.3,2.4,-5.2,-1.9,-0.1,1.7
COC(=O)C1CN(Cc2ccc(OC)cc2)CCS(=O)(=O)N1Cc1cn(Cc2ccccc2)nn1 (stereo unspecified),·,·,-2.7,·,·,·
NC1=NC(=O)C(=Cc2ccccc2)S1,5.0,31.0*,-8.4,-1.4,2.8,·
CC(C)NC(=O)c1ccccc1NC(=O)C(C)Oc1ccccc1 (stereo unspecified),4.5,6.1,7.4,72.5*,0.6,2.3
CCNC(=O)c1sc(=S)n(CC)c1N,-1.0,31.8*,-3.4,-0.4,-1.7,-1.1
COc1cccc(/C=N/Nc2ccc(S(=O)(=O)O)cc2)c1O,-20.9,12.8,-0.8,0.4,3.7,4.8
COc1ccc(-c2c(-c3ccc(OC)c(F)c3)c3ccccc3n2C)cc1,-8.2,15.5,3.0,-0.6,37.4*,·
COc1ccc2c(c1)c1ncn(CCCN3CCOCC3)c(=O)c1n2C,-28.9,9.4,-4.5,1.2,170.0*,11.1
Cc1ccc(S(=O)(=O)N2CCN(c3ccccc3)CC2)cc1C(N)=O,-19.1,8.1,4.3,-0.3,-3.0,3.5
Cc1[nH]n(-c2ccc(Cl)cc2)c(=O)c1C(=O)c1ccccc1,-30.2,7.3,5.0,86.9*,0.6,4.8
CCn1c(SCC(=O)NN=Cc2c(C)nn(-c3ccccc3)c2C)nnc1-c1ccc(OC)c(OC)c1,·,·,-1.9,·,·,·
NC1=NC(=O)/C(=C/c2cccs2)S1,-70.3,31.8*,-17.8,-0.4,-2.4,3.7
COC(=O)[C@]12CCCCC=C1N(CCc1ccc(OC)c(OC)c1)C(=O)[C@H](CC(=O)N1CCCCC1)C2,·,·,-4.7,·,·,·
CCc1cc(-c2[nH]ncc2-c2ccc([N+](=O)[O-])cc2)c(O)cc1OC,-1.3,10.0,·,360.2*,-1.0,5.2
SMILES,PrP UTR inh,GDH-TPI inh,PrPC surface inh,PfHsp40 yeast,FBA Mtb inh,BJeLR viability
COC(=O)[C@]1(C#N)CC(=O)N(Cc2ccc(Cl)cc2)[C@@H]1c1ccccc1,·,·,0.2,·,·,·
CN(C)c1ccc(-c2cccc3nccn23)cc1,·,20.4,1.5,·,+,·
CCc1nnc2c(N(C)S(=O)(=O)c3ccc(C)cc3)nc3ccccc3n12,-0.7,-9.6,3.7,2.0,2.0,-7.0
c1ccc2c(c1)cc1ccc3cccc4ccc2c1c34,-26.5,8.8,0.7,-1.3,33.9*,·
C=CCN(CC=C)Cc1cc(=O)oc2cc(C)cc(C)c12,·,·,22.9,·,3.4,·
CCSc1ncnc2sc3c(c12)CCC3,-10.3,-6.2,0.6,-0.3,2.0,7.1
CCN(CC)c1ccc(/C=C2\C(=O)NC(=O)N(Cc3ccco3)C2=O)cc1,-17.3,31.4*,6.7,1.2,-10.4,-2.0
CC(C)(C)c1nc(SCC(=O)Nc2nc3c(s2)CCCC3)c2ccccc2n1,16.5,12.4,1.8,0.0,0.5,28.1
CCOc1cc(/C=N/NC(=O)C(=O)NC2CC2)cc(Br)c1O,-17.8,32.7*,-5.1,-0.4,1.4,3.1
O=c1c2cc(Br)ccc2nc(-c2ccc([N+](=O)[O-])cc2)n1O,-24.6,-1.6,-1.7,160.0*,-1.3,1.2
C=C1C(=O)OC2CC3(C)OC3CCC(C)=CC(OC(C)=O)C12 (stereo unspecified),-18.0,5.2,5.4,-0.4,-1.5,·
O=C1SC(Cc2ccccc2)C(=O)N1c1ccccc1 (stereo unspecified),·,-0.7,8.4,·,-0.4,89.2*
Nc1nc2ncccc2cc1C(=O)C1=C(c2ccccc2)Cc2ccccc21,·,·,-10.5,·,·,·
COc1cc(-c2ccc3oc(-c4cccc(C)c4)c(C#CC4(O)CCCCC4)c3c2)cc(OC)c1OC,-9.0,34.5*,-4.8,-0.8,117.0*,·
Nc1nc(NCCCN2CCOCC2)nc(NCc2ccccc2)c1[N+](=O)[O-],-0.7,49.7*,-11.1,0.2,-1.9,8.5
CCOc1ccc(-n2c(COc3ccc(C)cc3)nnc2SCC(=O)Nc2ccc(F)c(F)c2)cc1,·,·,-2.7,·,·,·
Cc1ccc(-c2nc(C(=O)NCCCN(C)C)cc3c2[nH]c2ccccc23)cc1,·,8.8,-5.0,0.3,28.2*,-0.4
Cc1cccc(C2=NN(c3ccc(Br)cc3)[C@@H](C(=O)N3CCOC3=O)[C@@H]2c2ccc(F)cc2)c1,-21.7,10.8,4.0,-1.6,42.5*,9.4
COc1ccc2cc3cc(C(=O)NCc4ccc5c(c4)OCO5)oc3nc2c1,-25.9,36.8*,-12.6,1.9,18.7,0.7
CCc1ccc(O)c(N=Cc2cccc(C)c2O)c1,-26.3,2.5,1.5,0.2,-1.2,-13.3
CCOC(=O)c1[nH]c2cc(OC)c(OC)cc2c1NC(=O)c1ccc2c(c1)OCO2,1.5,4.9,-4.1,-0.6,-1.2,3.5
CCCCOc1ccc(C(=O)N/C(=C/C=C/c2ccccc2)C(=O)NC)cc1,-12.4,32.8*,-7.8,1.1,0.1,-4.4
Clc1cccc(CSc2ncn(-c3ccccc3)n2)c1,-30.0,-8.7,1.0,31.1*,0.5,6.7
COc1cccc2cc(C(=O)C3=C(O)C(=O)N(CCN4CCOCC4)C3c3ccc(C)o3)oc12 (stereo unspecified),0.4,12.6,-1.8,0.4,0.9,4.4
CSc1ccc(/C=C(\NC(=O)c2ccco2)C(=O)N2CCCCC2)cc1,-1.8,37.1*,1.8,-0.1,-3.2,-0.9
COc1cccc2c1cc1c(=O)n(CC(=O)N3CCC(C)CC3)nc(C)n12,-33.2,9.6,3.7,3.5,+,-13.2
COc1ccc(-n2nc(C(=O)N(C)C)nc2-c2ccccc2)cc1,-2.1,-21.4,5.4,-0.1,0.1,-3.0
